Compounds with a hit are over-represented: about 6.5% of the library has one in this group of screens.
FMDV inh = foot and mouth disease virus antiviral activity; FMDV antiviral cell-based qHTS; 410,000 compounds, 1.2% hits; Potency, µM (series often up to 57.9 µM), inactives show top-dose activity change, negative = inhibition, usual class: inhibitors; AID 1159524; calls by dose curve; tested in HEK293T cells; further: read-out not given here; potency means the concentration at half of the fitted maximal effect; nearly all actives have a fitted effect of over 45% in size
Lassa entry inh = Lassa virus entry inhibition; Potency, µM (highest dose often 37.9 µM), for the others: top-dose activity change, negative = inhibition, usual class: inhibitors; AID 540256; Lassa virus pseudotype entry inhibition, cell reporter; 300,000 compounds, 1.2% hits; calls by dose curve; tested in HEK293 cells; further: potency means the concentration at half of the fitted maximal effect; nearly all actives have a fitted effect of over 50% in size
Vaccinia Venus = inhibitors of vaccinia virus (Venus reporter). Vaccinia virus Venus reporter expression, fluorescence. Potency, µM (top dose mostly 36.5 µM), for the others: at the highest dose activity change, negative = inhibition, hits mostly inhibitors. 330,000 compounds, 0.46% hits. AID 720580; calls by dose curve; tested in A549 cells; further: potency means the concentration at half of the fitted maximal effect; nearly all actives have a fitted effect of over 30% in size
VACV mCherry inh = inhibitors of vaccinia virus infection (mCherry reporter signal). Potency, µM (doses to about 36.5 µM), without a hit: at the highest dose activity change, negative = inhibition, usual class: inhibitors. 310,000 compounds, 0.63% hits. Vaccinia virus mCherry reporter infection, fluorescence. AID 720579; calls by dose curve; tested in A549 cells; further: potency means the concentration at half of the fitted maximal effect; nearly all actives have a fitted effect of over 35% in size
MARV entry inh = inhibitors of Marburg virus binding or cell entry; Marburg virus pseudotyped entry inhibition, cell reporter; Potency, µM (doses to about 37.8 µM), for inactives: at the top dose activity change, negative = inhibition, actives largely listed as inhibitors; 300,000 compounds, 1.8% hits; AID 540276; calls by dose curve; tested in HEK293 cells; further: potency means the concentration at half of the fitted maximal effect
HCMV antiviral = blocks human cytomegalovirus replication; HFF cells, HCMV-luciferase reporter, 72 h; active compounds read low; activity change, negative = inhibition, % at 57.5 µM; 410,000 compounds, 4.5% hits; in the data active means activity change below about -60%; inconclusive means no clear call, values can overlap the other calls; inactive means above about -39%
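Compounds were evaluated in HFFs infected with an HCMV luciferase reporter virus (MOI 1 PFU/cell). Luciferase in lysates collected 72 h post infection served as the replication measure.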
Active calls of the source: *; i = inactive; ? = inconclusive; nt = no result shown; + = active, no number; [ ] = another dose, or the depositor's remark. On the % scale 0 is the no-effect control and ±100 the full control effect.

SMILES | FMDV inh | Lassa entry inh | Vaccinia Venus | VACV mCherry inh | MARV entry inh | HCMV antiviral
CCOc1ccc(S(=O)(=O)c2c(C(=O)c3ccccc3)cnc3cc4c(cc23)OCCO4)cc1 | 28.8% | -8.5% | -19.0% | ? | ? | -75.9*
COc1ccc(-c2nc(-c3ccccc3)nc3ccccc23)cc1 | nt | nt | nt | nt | nt | -8.6
O=C(N/N=C\c1cccc(Cl)c1)c1n[nH]c2c1CCCC2 | 7.3% | ? | ? | -1.1% | ? | 80.9
O=C(Nc1ccc2ccccc2c1)c1cnccn1 | -2.9% | ? | nt | nt | ? | 104.4
Cc1nc(C)c(-c2csc(Nc3ccc(O)cc3C)n2)s1 | 15.7% | -13.9%[46.1 µM] | ? | 1.12µM* | 5.3%[46.1 µM] | -33.0
COC(=O)c1ccc(/C=C2\SC(=S)N(CCCC(=O)NCCCN3CCOCC3)C2=O)cc1 | -8.9% | nt | 71.1% | 26.6% | ? | ?
O=C(N/C=N/OCc1ccc(Cl)cc1Cl)NOCc1c(Cl)cccc1Cl | ? | -11.6% | -15.8% | -7.5% | ? | -31.7
COc1ccc(CNc2cccc3[nH]c(C(F)(F)F)nc23)cc1 | -25.4% | 20.0%[46.1 µM] | -6.5% | ? | -17.5%[46.1 µM] | -27.7
Cc1cccc(/C=C/C(=O)c2ccc(NC3=NCCCS3)cc2)c1 | ? | 2.4% | ? | -18.5% | ? | -98.0*
CCCOc1ccc(CNC(=O)Cn2c(=O)oc3ccccc32)cc1 | -16.9% | nt | -1.4% | -5.7% | -2.8%[46.1 µM] | 5.8
c1ccc2c(c1)OCCOCCOCCOCCOCCOc1ccccc1OCCOCCOCCO2 | ? | ? | -26.8% | ? | ? | -97.9*
CC(=O)Nc1ccc(C2=NNC(=Nc3ccc(S(=O)(=O)N4CCOCC4)cc3)SC2)cc1 | -8.5% | ? | -2.5% | -15.4% | 11.2µM* | -35.9
CC/C(=N/N=C(/CC)c1ccc(O)cc1)c1ccc(O)cc1 | 19.6% | nt | nt | nt | nt | -99.3*
O=C(NCCN1CCN(c2ccc([N+](=O)[O-])cc2)CC1)NCc1ccccc1 | -20.6% | nt | nt | nt | nt | -93.9*
CC(NC(=O)c1ccc2ccccc2n1)c1ccc(Br)cc1 (stereo unspecified) | -5.6% | 5.62µM* | -1.1% | -1.3% | ? | 17.3
CCC(=O)NC1=C(NC(C)c2ccccc2)C(=O)c2ccccc2C1=O (stereo unspecified) | -13.8% | 5.6% | 4.6% | 9.8% | 1.1% | -9.6
Cc1ccc(Sc2cc(C)nc(-c3ccccn3)n2)cc1 | 41.0% | ? | -5.4%[7.34 µM] | -9.7%[7.34 µM] | -21.2%[46.1 µM] | -75.8*
CCOc1ccc(NC(=S)NCc2ccc3[nH]c(C)cc3c2)cc1 | 25.6% | 2.91µM* | nt | nt | 2.2% | -12.7
COC(=O)/C=C/c1ccc(C(=O)NCC(=O)N[C@@H](CCC(=O)OC)C(=O)N[C@@H](CC(C)C)C(N)=O)cc1 | 2.2% | nt | -14.6% | i | nt | nt
COC(=O)C(Cc1ccc(O)cc1)NS(=O)(=O)Cc1ccccc1 (stereo unspecified) | nt | nt | nt | nt | nt | 12.0
COc1ccc(Nc2oc(COc3ccc(Cl)cc3)nc2C#N)cc1 | ? | ? | -16.3% | -20.5% | ? | -78.3*
Fc1ccc(Nc2nccc(-c3c(-c4ccc(C(F)(F)F)cc4)nn4ncccc34)n2)cc1F | nt | -4.2% | nt | nt | nt | nt
O=C(c1ccccc1)c1ccc(OCC(O)CN2CCN(Cc3ccccc3)CC2)cc1 (stereo unspecified) | -26.5% | ? | nt | nt | 14.6µM* | -6.8
O=C1C=C(NCc2ccccc2)c2ccccc2C1=O | -16.3% | ? | 11.2µM* | ? | ? | -83.9*
COc1ccc(Cc2[nH]n3c(=O)cc(C(C)C)nc3c2-c2ccccc2)cc1 | ? | ? | -18.9% | ? | 12.6µM* | -73.0*
CN(C)CC(=O)Nc1nc(-c2ccccc2)cs1 | 28.1% | -17.6% | -11.1% | -4.8% | 14.6% | 113.4
CCC(=O)Nc1ccc(/C=C(\C(C)=O)C(=O)c2ccccc2)cc1 | 28.2µM* | -28.0% | -19.0% | i | 14.7% | -24.5
